# Data: ChEMBL document CHEMBL4513216, “Probing the Open Global Health Chemical Diversity Library for Multistage-Active Starting Points for Next-Generation Antimalarials” (ACS Infect Dis, 2020)
# In all, about 65,000 compounds went through this assay and about 2,100 (3.2%) showed an effect of 50% or more. The median lay at about -52%. This excerpt belongs to a sample that is enriched for strong results.
# Test system: Plasmodium falciparum
# Experiment: Screen against P. falciparum Asexual Blood Stage (ABS), at 5uM
# Format: functional, Dd2
# Settings: tested at 5 uM
row,SMILES,INHIBITION
1,c1cnc(NC[C@@H]2CCC[C@@H]3CN(Cc4cc[nH]n4)C[C@@H]32)nc1,-16.9%
2,CN1CCCN(C(=O)c2ccnn2-c2ccc3ccccn23)CC1,70.8%
3,CN(C)C(=O)c1ccc(-c2cccc3c2CCNC3)cc1,-115%
4,COc1ccc(NC(=O)Nc2cnc(N3CCN(C)CC3)nc2)cc1Cl,87.9%
5,Cc1ccc(CN2C[C@@H]3[C@@H](C2)OCC(=O)N3Cc2ccncc2)s1,3.28%
6,CNc1nc(C)cc(NCc2cc(C)cc3c(C)c(C)[nH]c23)n1,92.7%
7,Cc1ccc(CN(CCCn2ccnc2)Cc2c(F)cccc2F)s1,81.5%
8,CC(C)(C)n1cc(C2=CCN(CCN3CCCCCC3)CC2)cn1,71.5%
9,CCCN1CCN(C(=O)c2cnc(C)nc2)[C@H]2CS(=O)(=O)C[C@H]21,-183%
10,CN1CCN(Cc2cccnc2)C(=O)C12CCN(S(C)(=O)=O)CC2,-18.9%
11,O=C(c1ccccc1)N1CCOC2CNCC[C@H]21 (some centres not stated),-28.1%
12,Cn1cnc(S(=O)(=O)N2CC3(CCN(Cc4ccncc4)C3)C2)c1,-29.2%
13,Cc1cccc(CN2CCCC2c2cccc(Nc3nccs3)n2)c1 (configuration not stated),88.1%
14,CSC1(CNC(=O)NC(C)Cc2cccc(F)c2)CCOCC1 (configuration not stated),-25.5%
15,Cn1cc(CN2CCCC(CCc3ccc(F)c(F)c3)C2)cn1 (configuration not stated),71.2%
16,O=C(N1CCCO1)[C@@]12CCO[C@@H]1CCN(Cc1ccccn1)C2,-110%
17,O=C(NC1CC(F)(F)C1)[C@]12COC[C@H]1CN(Cc1cccnc1)C2,-63.2%
18,Cc1noc(C)c1CN1CC[C@@H]2O[C@H](COCC3CC3)CC[C@@H]21,-4.95%
19,O=C(c1c[nH]c(=O)c(Cl)c1)N1C[C@H]2CC[C@@H](C1)N(CC1CCC1)C2,-110%
20,CC(C)Nc1nc2c(c(NC3CC3)n1)CN(C(=O)Cc1ccsc1)CC2,75.6%
21,O=C1NCC2(CCCN(Cc3cccnc3)C2)Oc2ccccc21 (configuration not stated),-134%
22,c1ccc(NC[C@@H]2CCC[C@@H]3CN(Cc4nccs4)C[C@@H]32)nc1,57.1%
23,CN(CCc1cccc2ccccc12)Cc1nc(N)nc(N(C)C)n1,92.2%

row,SMILES,INHIBITION
1,Fc1cnc(N2CCN3C[C@H](Oc4cccnc4)C[C@H]3C2)nc1,-61.4%
2,Cc1ncc(CN(Cc2ccccn2)Cc2ccccc2Cl)n1C,91.6%
3,Cn1cc(CN2C[C@@H]3[C@@H](C2)OCC(=O)N3Cc2ccncc2)cn1,-72.9%
4,CN1CC=C(c2noc(CCC(=O)N3CCc4ccccc43)n2)CC1,-88.8%
5,CN(C)CCn1nc(C2CCN(Cc3ccccc3)C2)c2cccnc21 (configuration not stated),71.9%
6,CCCN1C(=O)C2(CCCCC2)NC1c1cn(C)c(=O)n(C)c1=O (configuration not stated),-5.44%
7,CC(C)c1ccccc1OCCNC(=O)N1CCC2(CC1)OCCO2,-63.2%
8,O=C1CC[C@@H]2[C@@H](CCN2Cc2ccccn2)N1CC1CC1,-65.4%
9,CCS(=O)(=O)N1CCN(CC2CC2)c2ncccc2C1,-94.6%
10,Cc1ccccc1CN1CCCC1c1cccc(Nc2nccs2)n1 (configuration not stated),84.8%
11,CN(C)C(=O)CN1CCOCC2(C1)CN(c1ncccn1)CCO2 (configuration not stated),-97%
12,Cc1ccc2[nH]c([C@H]3CCN(CC4CCCCC4)C3)nc2c1,74.7%
13,Cc1ccc(N2CCO[C@H]3CN(Cc4ccc(F)cc4)C[C@H]32)nn1,-3.71%
14,Cc1cccc(CN2CC[C@@H]3[C@@H]2CCN3C(=O)c2ccno2)n1,-100%
15,Cn1cc(CN2CCCC(CCc3ccccc3C(F)(F)F)C2)cn1 (configuration not stated),87.9%
16,CC(C)c1nccc(C2(c3ccccc3Cl)CCNCC2)n1,83.4%
17,CNC(=O)[C@@]12CCCN(c3ncccn3)[C@@H]1CN(C)C2,-69.8%
18,CSc1cccc(CN(C)C(=O)c2cccc(C3CCCNC3)c2)c1 (configuration not stated),77.5%
19,O=C(Cc1ccsc1)N1C[C@@H]2OCCN(CC3CC3)[C@@H]2C1,-48%
20,CCCOc1ccc(C2SCC(=O)Nc3c2c(=O)[nH]n3C(C)C)cc1 (configuration not stated),-95%
21,COC(=O)NCCC(=O)NC(C)Cc1cccc(Br)c1 (configuration not stated),-15.7%
22,CN(C)CCNC(=O)[C@H]1C[C@H]2CN(c3ncccn3)C[C@H]2N1C,-64.2%
23,O=C1[C@@H]2CN(Cc3ccccn3)C[C@H]2CCN1c1cncnc1,-99.9%

row,SMILES,INHIBITION
1,Cc1noc(C)c1CN1C[C@@H]2COC[C@@H](C(=O)N3CCCO3)[C@@H]2C1,-40.4%
2,CC[C@H]1CN2CC[C@H]1C[C@@H]2CNC(=O)Nc1cc(OC)cc(OC)c1,63.8%
3,c1cc2c(cc1CN1CC[C@H]3CO[C@H](CN4CCCC4)[C@H]3C1)OCO2,78.6%
4,Cc1cc(C)n(CCCn2cncc2-c2ccc3c(c2)CC(C)N3C)n1 (configuration not stated),87.4%
5,O=C1[C@H]2CN(Cc3nccs3)C[C@H]2CN1c1cncnc1,-64.4%
6,COCCNC(=O)[C@H]1C[C@@H]2CCN(Cc3ccncc3)C[C@H]2O1,-49.6%
7,O=C(C1CCC1)N1C[C@H]2CNC[C@H]2C1,-30.2%
8,CN(Cc1cccnc1)[C@@H]1CN(CC2CC2)[C@@H]2CCCO[C@H]12,-1.12%
9,Cc1cccc(CN2CC[C@@H]3[C@@H]2CCN3C(=O)c2ccoc2C)n1,-77.9%
10,CC(C)c1cc(C(=O)N2CCCC3(CCNC3)C2)no1 (configuration not stated),-75.8%
11,CC(CNS(=O)(=O)c1cccc(Cl)c1)N1CCN(C)CC1 (configuration not stated),78%
12,O=C1CO[C@H]2CN(Cc3cccnc3)C[C@H]2N1,-119%
13,Cc1ccc(-c2ccnc3cc(CC(=O)N4CCN(C)CC4)nn23)cc1,-116%
14,COc1ccccc1OCCCN(C)c1cc(C)nc(N)n1,73.5%
15,COc1cnc(N2CC(N3CCOCC3)C2)nc1-c1ccnn1C,75.3%
16,CC(=O)N1CCOCC2(CN(Cc3ccccn3)CCO2)C1 (configuration not stated),-107%
17,CN1CCN(CC(NCc2ccc(F)c(F)c2)c2ccccc2)CC1 (configuration not stated),83.8%
18,O=C1C[C@@H]2CC[C@H](CN1)N2C1CCSCC1,-19.5%
19,Cc1cccc(CN2C(=O)CC[C@H]3[C@@H]2CCN3CC(=O)N(C)C)n1,-71%
20,Cc1nc(C2CCN(C)CC2)cc(N2CCOc3ccc(Cl)cc3C2)n1,70.7%
21,O=C(C1CCC1)N1CCO[C@@H]2CNC[C@@H]21,-39.2%
